Sm TGR inh – blocks Schistosoma mansoni thioredoxin glutathione reductase; Q962Y6; purified TGR, DTNB reduction, TNB absorbance 405 nm; Potency, µM (top dose mostly 114 µM), hits mostly inhibitors; actives 3% (n = 360,000); also: nearly all actives have a fitted effect of over 60% in size
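Kinetic colorimetric format: TGR-catalysed, NADPH-driven DTNB reduction monitored via TNB absorbance. Enzyme dispensed at 20 nM; compound exposure 15 min at room temperature before reaction start.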
Pf growth 96h – P. falciparum growth inhibition at 96 hours. P. falciparum luciferase reporter growth, 96 h. Potency, µM (doses to about 28.7 µM), actives largely listed as inhibitors. actives 6.9% (n = 320,000). AID 504834
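Two-generation exposure (96 h) targets delayed-death phenotype. Reporter parasites carrying integrated firefly luciferase, in red cells at 2% hematocrit and 0.05% parasitemia final, kept at 37 C, 5% CO2; luminescence loss indicates inhibition.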
AmpC inh no detg – AmpC beta-lactamase inhibition without detergent. P00811. AmpC nitrocefin hydrolysis, absorbance 480 nm, 0.0001% Triton. Potency, µM (top dose mostly 57.1 µM), hits mostly inhibitors. actives 0.52% (n = 330,000); also: nearly all actives have a fitted effect of over 20% in size
Target sequence (P00811 whole entry, looked up): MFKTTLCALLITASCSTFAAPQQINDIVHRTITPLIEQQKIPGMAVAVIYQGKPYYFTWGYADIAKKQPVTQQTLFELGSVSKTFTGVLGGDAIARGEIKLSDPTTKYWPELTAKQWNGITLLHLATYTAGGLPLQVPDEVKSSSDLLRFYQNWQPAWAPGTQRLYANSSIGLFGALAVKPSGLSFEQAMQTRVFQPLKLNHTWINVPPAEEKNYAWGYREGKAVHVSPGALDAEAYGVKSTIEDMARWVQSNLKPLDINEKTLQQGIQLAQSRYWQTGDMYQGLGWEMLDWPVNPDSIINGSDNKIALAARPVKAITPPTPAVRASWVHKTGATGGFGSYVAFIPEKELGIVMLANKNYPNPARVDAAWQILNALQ
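AmpC (5.3 nM in the dispensed reagent) in 20 mM phosphate pH 7.0 with 0.01% (detergent screen) or 0.0001% Triton X-100 was preincubated with compounds for 15 min at room temperature. Nitrocefin was then added from an 800 uM solution, and hydrolysis was followed at 480 nm.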
SARS PLpro yeast – blocks SARS-CoV papain-like protease in a yeast assay. actives 0.19% (n = 330,000). Potency, µM (titrated, usually from 32.9 µM), hits mostly activators. S. cerevisiae expressing SARS-CoV PLpro, growth rescue. AID 485353; calls by dose curve; also: nearly all actives have a fitted effect of over 55% in size
Pf growth 48h – P. falciparum growth inhibition at 48 hours (one generation); actives 5.9% (n = 310,000); Potency, µM (doses to about 28.7 µM), most hits filed as inhibitors; P. falciparum luciferase growth in erythrocytes, 48 h
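In quantitative HTS format, infected erythrocytes bearing luciferase-reporter parasites were treated for a single generation at 37 C. Luminescence after adding detection reagent served as the growth measure.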
AmpC detergent – AmpC beta-lactamase inhibition with detergent present | AmpC hydrolysis of nitrocefin, absorbance 480 nm, 0.01% Triton | actives 0.041% (n = 370,000) | Potency, µM (titrated, usually from 114 µM), hits mostly inhibitors | AID 485294; also: nearly all actives have a fitted effect of over 25% in size
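AmpC (5.3 nM in the dispensed reagent) in 20 mM phosphate pH 7.0 with 0.01% (detergent screen) or 0.0001% Triton X-100 was preincubated with compounds for 15 min at room temperature. Nitrocefin was then added from an 800 uM solution, and hydrolysis was followed at 480 nm.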
Large screens that a line does not name were inactive; ! = not confirmed by another sample. In the library only some 12% were active in any assay of this set; here they are far more common. Unless noted, calls follow the shape of the dose curve; as a rule, active = well fitted curve in the direction sought with a large enough effect; inconclusive = small, poorly fitted or top-dose-only effect, or another doubt; inactive = no such curve, though single readings can be large; an effect the other way counts as inactive or inconclusive.

O=C(CCNS(=O)(=O)c1cccs1)NCc1ccco1	Sm TGR inh 79µM, AmpC detergent inconclusive
COc1ccc(CCN2C(=O)CSC2=Nc2ccc(C)cc2C)cc1OC	Pf growth 96h inconclusive, Pf growth 48h 2.6µM
Cc1cccc(C2c3[nH]c4ccccc4c3CCN2C(=O)c2nn(C)c(=O)c3ccccc23)n1 (centres undefined)	Pf growth 96h 8.3µM, Pf growth 48h inconclusive
COc1ccc(C(=O)c2nc3ccccc3n2C(C)C)cc1	Sm TGR inh 31.6µM
CCOCCCNC(=O)/C(C#N)=C/c1cc(Br)c(O)c(Br)c1	Pf growth 48h inconclusive
CCCCOc1ccc(C(=O)Nc2cc(-c3cn4cccnc4n3)ccc2OC)cc1	none (no result: Pf growth 96h, AmpC inh no detg, SARS PLpro yeast, Pf growth 48h)
CCC(CC)c1nn2c(=O)cc(COc3ccc(NC(=O)c4ccccc4C)cc3)nc2s1	none (no result: Pf growth 96h, AmpC inh no detg, SARS PLpro yeast, Pf growth 48h)
Cn1c(Cn2nnc3ccccc32)nnc1SCC(=O)N1c2ccccc2Sc2ccccc21	Pf growth 96h 10.4µM, Pf growth 48h inconclusive
CSc1nc2nc(C(F)(F)F)cc(-c3ccccc3)n2n1	Pf growth 96h 2.9µM (no result: Pf growth 48h)
O=C(NC(=S)Nc1nc2c(ccc3ccccc32)s1)c1cccs1	none
CC(C)(O)C#Cc1ccc(C(=O)NCc2cccs2)s1	Pf growth 96h 9.28µM
CCOc1ccccc1-n1nnnc1SCC(=O)Nc1cc(C)on1	Pf growth 48h inconclusive
CCC1(CC)C(=N)N(C)C(=O)NC1=O	Pf growth 96h inconclusive
CCN1C(=NCCOC)N[C@@H](CCc2ccccc2)[C@H](C(=O)OC)[C@H]1C	Pf growth 96h 17µM!, AmpC detergent inconclusive
COc1ccccc1C(=O)NCCCNc1ccc([N+](=O)[O-])cc1	Pf growth 96h 13µM, AmpC detergent inconclusive
COc1ccc2c(c1)c(C(O)CN1CCC3(CC1)OCCO3)c(C)n2C (centres undefined)	Sm TGR inh 25µM, Pf growth 48h inconclusive, AmpC detergent inconclusive (no result: Pf growth 96h)
COc1ccc(CNC(=O)c2cnn3c(C)c(Cc4ccc(F)cc4)c(C)nc23)cc1	none (no result: Pf growth 96h, AmpC inh no detg, SARS PLpro yeast, Pf growth 48h)
COc1ccccc1NS(=O)(=O)c1cc([N+](=O)[O-])ccc1N/N=C/c1c(C)[nH]c2ccccc12	Pf growth 48h 10µM (no result: Pf growth 96h)
CCCCCn1c(N)c(C(=O)NCCN2CCOCC2)c2nc3ccccc3nc21	Pf growth 96h inconclusive, Pf growth 48h inconclusive
COc1cccc(C(=O)OCCCN(C)C)c1	none
O=c1c2ccccc2nc(COc2ccccc2)n1/N=C/c1ccc(O)cc1O	AmpC inh no detg inconclusive, SARS PLpro yeast inconclusive
O=C(Nc1ccccc1-c1nnc(SCc2ccc(Cl)cc2)o1)c1ccccc1	AmpC inh no detg inconclusive, Pf growth 48h 13µM
CCOP(=O)(OCC)/C(C#N)=C/c1ccoc1	Sm TGR inh 45µM
Cc1nnc(NC(=O)CN2CCN(Cc3ccc(F)cc3Cl)CC2)s1	none
CC(=O)Nc1ccc2c(c1)CCc1ccccc1-2	none (no result: Pf growth 48h)
COc1ccc(S(=O)(=O)N(CCc2ccccc2)CC(=O)Nc2cc(C)cc(C)c2)cc1OC	none (no result: Pf growth 96h, AmpC inh no detg, SARS PLpro yeast, Pf growth 48h)
Cc1ccc(N(C)S(=O)(=O)c2cccc(C(=O)NCC(c3ccco3)N3CCCC3)c2)cc1 (centres undefined)	Pf growth 96h 3.29µM, Pf growth 48h 9.28µM
Cc1[nH]c(=O)c(C#N)c2c1CSC(C)(C)C2	SARS PLpro yeast inconclusive, AmpC detergent inconclusive
COc1ccc(N(CC2CO2)S(=O)(=O)c2ccccc2)cc1 (centres undefined)	Sm TGR inh 40µM
O=C(Nc1ccc(Cl)c(S(=O)(=O)N2CCOCC2)c1)c1cc(-c2ccccn2)nc2ccccc12	Pf growth 96h inconclusive, Pf growth 48h 11.7µM
O=[N+]([O-])/C=C/c1cn(Cc2ccccc2)c2ccccc12	Pf growth 48h inconclusive, AmpC detergent inconclusive
CC(NC(=O)/C(C#N)=C/c1ccc([N+](=O)[O-])o1)c1ccccc1 (centres undefined)	Sm TGR inh 1.26µM
Cc1nonc1OCCn1c([N+](=O)[O-])cnc1C	AmpC detergent inconclusive (no result: Sm TGR inh)
O=C(CCl)N(Cc1cc(=O)[nH]c2ccccc12)c1ccccc1	Sm TGR inh 3.5µM, Pf growth 96h 10µM, Pf growth 48h 10µM
COc1cccc(-c2c(-c3cc(OC)cc(OC)c3)n(C)c3ccc(-c4cccc5[nH]ccc45)cc23)c1	Pf growth 96h inconclusive, Pf growth 48h 1.9µM
O=C(Cn1ccc(C(F)(F)F)n1)Nc1ccc(S(=O)(=O)NCc2ccco2)cc1	Sm TGR inh 45µM
Cc1[nH]c2ccccc2c1C(=O)COC(=O)Cn1c(C(F)(F)F)nc2ccccc21	none
Cc1cccc(NC(=O)CSc2nc3ccccc3nc2N2CCCCC2)c1C	none (no result: Pf growth 96h, AmpC inh no detg, SARS PLpro yeast, Pf growth 48h)
CCN(CC)S(=O)(=O)c1ccc(NC(=O)CN(c2ccccc2)S(=O)(=O)N(C)C)cc1	none (no result: Pf growth 96h, AmpC inh no detg, SARS PLpro yeast, Pf growth 48h)
COc1ccccc1-n1c(SCC(=O)Nc2ccc(NC(C)=O)cc2)nc2c([nH]c3ccccc32)c1=O	Pf growth 96h 13µM, AmpC detergent inconclusive
O=c1cccc2n1CC1CC2CN(Cc2cccc(Cl)c2Cl)C1 (centres undefined)	Pf growth 48h 4.7µM (no result: Pf growth 96h)
CSC1=NC(NCCCO)c2c(sc3c2CC(C)(C)OC3)N1 (centres undefined)	Pf growth 96h 9.28µM, Pf growth 48h inconclusive, AmpC detergent inconclusive
Cc1cc(Cl)c(S(=O)(=O)Nc2ccc3c(c2)OCCO3)cc1OCC(=O)NC1CCCCC1	Pf growth 96h inconclusive, AmpC detergent inconclusive (no result: Pf growth 48h)
COc1ccc(Nc2nc(-c3ccccc3)nc3ccccc23)cc1S(=O)(=O)N1CCOCC1	Pf growth 96h 13.1µM, Pf growth 48h inconclusive
O=C(NN1C(=O)/C(=C/C=C/c2ccco2)SC1=S)c1ccncc1	Sm TGR inh 3.2µM, AmpC detergent inconclusive
COc1ccc(Br)cc1/C=C/c1ccc2cccc(O)c2n1	Pf growth 96h inconclusive, Pf growth 48h 2.08µM
COc1ccc(C(=O)NC(=S)Nc2ccc(S(=O)(=O)Nc3cc(C)on3)cc2)cc1OC	Sm TGR inh 17.8µM
NS(=O)(=O)c1cccc(NC(=O)CCSc2ccc(Cl)cc2)c1	Sm TGR inh 18µM, AmpC detergent inconclusive
CCOC(=O)C1=C(C)N(c2ccccc2)C(=O)C1CC(=O)O (centres undefined)	Sm TGR inh inconclusive, Pf growth 96h 11.7µM
O=C1C2CCCN2C(c2ccncc2)N1c1ccc(Cl)c(Cl)c1 (centres undefined)	Pf growth 96h 0.83µM, Pf growth 48h 13µM
CCOc1nc(NC(C)C)nc(N2CC3CC(C2)c2cccc(=O)n2C3)n1 (centres undefined)	none
Cc1cccc(-n2c3nc(=O)[nH]c(=O)c-3cc3c(Cl)cccc32)c1C	none (no result: Pf growth 96h, AmpC inh no detg, SARS PLpro yeast, Pf growth 48h)
Cc1ccc(NC(=O)CN2C(=O)S/C(=C\c3ccccn3)C2=O)cc1C	Pf growth 96h 10µM
Cc1ccc(-c2nc(CS(=O)(=O)CC(=O)N3CCN(c4cccc(C)c4C)CC3)c(C)o2)cc1	none (no result: Pf growth 96h, AmpC inh no detg, SARS PLpro yeast, Pf growth 48h)

Screens deposited in PubChem BioAssay by National Center for Advancing Translational Sciences (NCATS).
